PubChem BioAssay (EPA / NIEHS)
Inconclusive results are not listed. Activity calls are given as the source filed them. Rule for the calls: active = hit-call score of the fitted dose curve at least 0.9, where 1 is the maximum; inconclusive = response in the unintended direction; inactive = score below 0.9.

Target: human Retinoid X Receptor beta (RXRb), RXRB (gene 6257) (UniProt P28702)
Assay: ATG_RXRb_TRANS: Attagene TRANS-FACTORIAL HepG2 Assay for human Retinoid X Receptor beta (RXRb) (AID 2283013)
Method: ATG_TRANS is a cell-based, multiplexed-readout assay that uses HepG2, a human liver cell line, with measurements taken at 24 hours after chemical dosing in a 24-well plate.ATG_RXRb_TRANS is one of 30 assay component(s) measured or calculated from the ATG_TRANS assay. It is designed to make measurements of mRNA induction, a form of inducible reporter, as detected with fluorescence intensity signals by Reverse transcription polymerase chain reaction (RT-PCR) and Capillary electrophoresis technology.Data from the assay component ATG_RXRb_TRANS was analyzed into 1 assay endpoint. This assay endpoint, ATG_RXRb_TRANS, was analyzed in the positive analysis fitting direction relative to DMSO as the negative control and baseline of activity. Using a type of inducible reporter, measures of mRNA for gain-of-signal activity can be used to understand the reporter gene at the transcription factor-level as they relate to the gene RXRB. Furthermore, this assay endpoint can be referred to as a primary readout, because this assay has produced multiple assay endpoints where this one serves a reporter gene function. To generalize the intended target to other relatable targets, this assay endpoint is annotated to the nuclear receptor intended target family, where the subfamily is non-steroidal.
Human liver HepG2 cells are transiently transfected with multiple reporter transcription units (MRTUs) in 6-well plates using FuGene 6 reagent (Roche; 3 ml FuGene/1 mg DNA). The MRTU constructs are regulated by a cis-regulating element (promoter). […] A major difference between the CIS and TRANS system is that in CIS activities of endogenous TFs are measured, whereas the TRANS assay evaluates changes in activities of exogenous, chimeric NR-Gal4 proteins. […] At the end of 24 hour incubation, total RNA was isolated using TriZol reagent (Invitrogen). The isolated RNA is then reverse-transcribed using oligo(dT) primer and Mo-MLV reverse transcriptase (Invitrogen) with DNAse I (Ambion) treatment for 30 min. The one-tenth of the produced cDNA was amplified by PCR using Taq DNA polymerase (Invitrogen) and two reporter sequence-specific primers. The PCR products were fluorescently labeled by primer extension with 6-arboxyfluorescein (6-FAM) 5'-labeled reporter sequence-specific primer (2 min at 95 C, 20 s at 68 C and 10 min at 72 C) and these products were digested with 5U of HpaI (New England Biolabs) for 2h at 37 C. The fragments were purified using Qiaquick PCR columns (Qiagen), analyzed on an ABI 3130xL genetic analyzer (Applied Biosystems) with peak positions identified by using a set of X-rhodamine (ROX)-labeled MapMarker1000 molecular weight standards (BioVentures). The raw capillary electrophoresis data was processed using Attagraph software (Attagene).

Chain of human Retinoid X Receptor beta (RXRb), RXRB (gene 6257) (P28702 whole entry, looked up): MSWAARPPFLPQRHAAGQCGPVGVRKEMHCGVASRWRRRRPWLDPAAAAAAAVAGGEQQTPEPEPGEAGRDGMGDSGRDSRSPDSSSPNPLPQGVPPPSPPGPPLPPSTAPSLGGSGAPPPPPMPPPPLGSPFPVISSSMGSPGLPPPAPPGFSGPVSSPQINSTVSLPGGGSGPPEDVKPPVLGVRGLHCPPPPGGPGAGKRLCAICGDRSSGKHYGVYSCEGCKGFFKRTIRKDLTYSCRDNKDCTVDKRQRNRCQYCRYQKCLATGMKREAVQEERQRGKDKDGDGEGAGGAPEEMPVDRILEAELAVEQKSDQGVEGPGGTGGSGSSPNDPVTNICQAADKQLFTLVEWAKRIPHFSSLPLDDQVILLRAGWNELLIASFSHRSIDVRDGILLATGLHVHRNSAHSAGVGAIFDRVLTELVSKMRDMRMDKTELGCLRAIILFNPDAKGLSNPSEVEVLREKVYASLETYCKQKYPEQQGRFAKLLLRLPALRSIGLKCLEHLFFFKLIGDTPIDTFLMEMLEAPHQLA

Compound	outcome	AC50
Cc1ccc2ncccc2c1	inactive	–
CC(=O)OCCOCCOCCOC(C)=O	inactive	–
Cc1cccc([N+](=O)[O-])c1C	–	53.4 µM (active)
Cc1cc(NC(=O)C(=O)O)cc(C)c1Oc1ccc(O)c2c1CCC2	inactive	–
C=CCc1ccc(O)c(OC)c1	–	63.2 µM (active)
CNCc1cc(F)ccc1Oc1ccc(Cl)c(Cl)c1	inactive	–
COc1cccc2c1C(=O)c1c(O)c3c(c(O)c1C2=O)C[C@@](O)(C(=O)CO)C[C@@H]3O[C@H]1C[C@H](N)[C@H](O)[C@H](C)O1	–	0.0616 µM (active)
CC(C)(C)c1cc(O)c(C(C)(C)C)cc1O	–	59.4 µM (active)
COC(=O)c1ccc(O)cc1	–	55.3 µM (active)
CCCCCCOCCO	inactive	–
CNC(=O)[C@H]1O[C@@H](n2cnc3c(NCc4cc(Cl)ccc4OCc4cc(C)no4)ncnc32)[C@H](O)[C@@H]1N	inactive	–
Cc1c(C(=O)O)c(O)cc2c1C(=O)c1c(O)c([C@@H]3O[C@H](CO)[C@@H](O)[C@H](O)[C@H]3O)c(O)c(O)c1C2=O	inactive	–
Nc1ccccc1N	inactive	–
CCCCCCCCCCCC(=O)OC	–	57.9 µM (active)
Oc1ccc2c(c1)OC[C@@H](N1CCC(O)(c3ccc(F)cc3)CC1)[C@H]2O	inactive	–
Nc1ccc2c(c1)C(=O)c1ccccc1C2=O	inactive	–
CCNc1cccc(C)c1	inactive	–
CCOC(=O)C(C)(C)Oc1ccc(Cl)cc1	inactive	–
Oc1ccc2ccccc2c1N=Nc1ccccc1	–	6.33 µM (active)
Cc1ccccc1Cl	inactive	–

Compound	outcome	AC50
NS(=O)(=O)c1cc2c(cc1Cl)NCNS2(=O)=O	inactive	–
O=C(OCCCCCOC(=O)c1ccccc1)c1ccccc1	inactive	–
CC1=C(/C=C/C(C)=C/C=C/C(C)=C/CO)C(C)(C)CCC1	–	0.474 µM (active)
CCCCCC(=O)O	inactive	–
CCCCOC(=O)CCCCCCCCC(=O)OCCCC	inactive	–
CCCCCCCC=O	inactive	–
CCCCCCC(=O)OCC	–	32.5 µM (active)
Cc1ccc(C)c(O)c1C	inactive	–
Cc1ccc(C(C)C)c(O)c1	–	40.6 µM (active)
Cc1ccc(N(C)C)cc1	inactive	–
CC(CO)OC(C)CO (stereo not given) (tested in a mixture with another compound)	–	13.8 µM (active)
O=c1c(O)c(-c2ccc(O)c(O)c2)oc2cc(O)cc(O)c12	inactive	–
FC(F)(F)C(F)(F)C(F)(F)C(F)(F)C(F)(F)C(F)(F)CCI	inactive	–
Nc1nc(N)c2nc(CNc3ccc(C(=O)N[C@@H](CCC(=O)O)C(=O)O)cc3)cnc2n1	inactive	–
C1CCC(SSC2CCCCC2)CC1	inactive	–
Cc1cccc(C)c1O	inactive	–
CC(=O)Oc1ccccc1C(=O)O	–	8.23 µM (active)
CC(=O)C(C)=CC1C(C)=CCCC1(C)C (stereo not given)	–	27.9 µM (active)
NCCO	inactive	–
Cc1oc(-c2ccccc2)nc1CCOc1cccc2c1ccn2CCC(=O)O	–	8.2 µM (active)
